Results: PubChem BioAssay (NCI)
This is part of a sample that, as a whole, favours compounds with a hit. Of some 79,000 tested, about 15% had one in any assay. Values without a mark were called inactive. Active and inactive are the calls of the source. Cut-off read from the data, not from the text of the source: active = growth inhibition above about 70%; inactive = the rest.

Test: NCI Yeast Anticancer Drug Screen. Data for the rad50 strain (AID 155);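 note: 0% = growth of vehicle-only cultures of the same strain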
Details: S. cerevisiae rad50 strain growth inhibition; at 50.0 µM; stronger effect = higher value
How it was run: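 Growth of the mutant yeast was measured after compound exposure and referenced to vehicle-treated cultures.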

**Q.** With `CCOP(=O)(OCC)/C(C#N)=C/c1ccc(Oc2ccccc2)cc1` as the compound, how does the growth inhibition read?
**A.** 90.2% (active)

**Q.** With `CC(=O)Nc1ccc(S(=O)(=O)/N=C2\C=CC(=O)c3ccccc32)cc1` as the compound, how does the growth inhibition read?
**A.** 63.9%

**Q.** For `CCCC#CCCOC(=O)c1cc([N+](=O)[O-])cc([N+](=O)[O-])c1`, which growth inhibition is on record?
**A.** 99.2% (active)

**Q.** With `COc1cccc2c1OC(c1ccc(Cl)cc1)C([N+](=O)[O-])=C2` (stereo not given) as the compound, how does the growth inhibition read?
**A.** 85.7% (active)

**Q.** Which growth inhibition does the source give for `c1ccc(-n2c3ccccc3c3ccccc32)cc1` here?
**A.** 86.7% (active)

**Q.** Which growth inhibition does the source give for `CCOC(=O)C(NC(C)=O)[CH](c1ccccc1)[Sn]([c]1ccccc1)([c]1ccccc1)[c]1ccccc1` (stereo not given) here?
**A.** 94.4% (active)

**Q.** For `C/C(CCn1[nH]c(=O)ccc1=O)=N\Nc1ccc([N+](=O)[O-])cc1[N+](=O)[O-]`, which growth inhibition is on record?
**A.** 67.3%

**Q.** Which growth inhibition does the source give for `N#CC(O)C(Br)(Br)Br` (stereo not given) here?
**A.** 82.7% (active)

**Q.** With `COc1ccc(N)c([N+](=O)[O-])c1` as the compound, how does the growth inhibition read?
**A.** 41.8%

**Q.** With `CC(C)O[C@H]1N(C2CC(N=[N+]=[N-])C(CO)O2)C(=O)NC(=O)[C@]1(C)Br` (stereo not given in full) as the compound, how does the growth inhibition read?
**A.** 87.1% (active)

**Q.** Which growth inhibition does the source give for `COc1ccc(C(=O)C2C(=O)C(=O)OC2C2OC(=O)C(=O)C2C(=O)c2ccc(OC)cc2)cc1` (stereo not given) here?
**A.** -9.6%

**Q.** For `O=[N+]([O-])c1c(Cl)c(Cl)c(O)c(Cl)c1Cl`, which growth inhibition is on record?
**A.** 76.5% (active)

**Q.** With `Cc1ccc(C)c(NC(=O)CCC(=O)CC(=O)c2ccncc2)c1` as the compound, how does the growth inhibition read?
**A.** -32%

**Q.** For `CC(C)CCCC(C)C1CCC2C3CC=C4CC(OC(=O)Nc5ccc(S(=O)(=O)c6ccc(F)cc6)cc5)CCC4(C)C3CCC12C` (stereo not given), which growth inhibition is on record?
**A.** 96.3% (active)

**Q.** For `COc1ccc(/C=C(/NC(=O)c2ccccc2)C(=O)Nc2ccccc2)cc1OC`, which growth inhibition is on record?
**A.** 3.3%

**Q.** With `C=C(Br)CN(CC(=C)Br)C(C)=O` as the compound, how does the growth inhibition read?
**A.** -11.7%

**Q.** Which growth inhibition does the source give for `CCN(C(C)=O)c1ccc2c(c1)Cc1ccccc1-2` here?
**A.** 97.2% (active)

**Q.** Which growth inhibition does the source give for `NN(c1ccccc1)c1cccc2ccccc12` here?
**A.** -16.4%

**Q.** For `C#CCN1CCN(C(=S)N/N=C(\C)c2ccccn2)CC1`, which growth inhibition is on record?
**A.** 99.5% (active)

**Q.** For `CC(C)OC(=O)C1C=CCc2c(O)ccc(O)c21` (stereo not given), which growth inhibition is on record?
**A.** 21.2%

**Q.** For `CC(=O)C1C(=O)C=C(C)OC1=O` (stereo not given), which growth inhibition is on record?
**A.** 40.5%

**Q.** For `CCOC(=O)c1[nH]n(-c2ccccc2)c(=O)c1/C=N/C(=S)N=Nc1c(O)[nH]c2ccccc12`, which growth inhibition is on record?
**A.** -2.3%

**Q.** Which growth inhibition does the source give for `N#Cc1c(Cl)nnc(-c2ccccc2)c1-c1ccccc1` here?
**A.** 89.3% (active)

**Q.** For `CC(=O)Oc1c(O)c2ccccc2c2ccccc12`, which growth inhibition is on record?
**A.** 99.5% (active)

**Q.** For `Cc1cccnc1NC(=S)Nc1ccccc1Cl`, which growth inhibition is on record?
**A.** 89.5% (active)

**Q.** Which growth inhibition does the source give for `CCOC(=O)/C(=C\c1cccc(OC)c1)C(C)=O` here?
**A.** 90.2% (active)

**Q.** Which growth inhibition does the source give for `c1ccc(C(c2ccccc2)c2ccc3ccccc3n2)cc1` here?
**A.** 18.1%

**Q.** With `O=c1cc(CSc2ccc(Cl)cc2)occ1O` as the compound, how does the growth inhibition read?
**A.** 44.5%

**Q.** With `COc1cc(NCCCCCNC2CCCCC2)c2ncccc2c1` as the compound, how does the growth inhibition read?
**A.** 83.2% (active)

**Q.** For `CC(=O)OCc1ccc([N+](=O)[O-])o1`, which growth inhibition is on record?
**A.** 96.3% (active)

**Q.** With `O=C(O)Cc1cccc2cc3c(ccc4ccccc43)cc12` as the compound, how does the growth inhibition read?
**A.** 47.7%

**Q.** For `Cc1cccc(N2C(=O)c3ccccc3C2(c2ccccc2)N2CCCCC2)c1` (stereo not given), which growth inhibition is on record?
**A.** 65%

**Q.** For `O=C(/C=C/c1ccccc1)CCN1CCOCC1`, which growth inhibition is on record?
**A.** 91.3% (active)

**Q.** Which growth inhibition does the source give for `C=CCCCCCCCCC(=O)CCCCCCCCC=C` here?
**A.** 7.6%

**Q.** With `Cc1ccc(O)c(C(C)c2ccccc2)c1` (stereo not given) as the compound, how does the growth inhibition read?
**A.** 99.2% (active)

**Q.** For `COC(=O)c1nc(N)nc(C(=O)OC)c1C(=O)c1ccccc1`, which growth inhibition is on record?
**A.** -32.9%

**Q.** For `Cc1ccc(S(=O)(=O)Oc2ccc(C(C)(C)C)cc2Cl)cc1`, which growth inhibition is on record?
**A.** -5.5%

**Q.** Which growth inhibition does the source give for `CCCCCCCCCCCCCCC[N+]1(CC)CCCCC1` here?
**A.** 90.3% (active)

**Q.** Which growth inhibition does the source give for `CC12CCC(=O)C=C1C=CC1C2CCC2(C)C1CCC21CCC(=O)O1` (stereo not given) here?
**A.** 74.6% (active)

**Q.** Which growth inhibition does the source give for `CC(C)N(C(=O)C12C3C4C1C1C2C3C41I)C(C)C` (stereo not given) here?
**A.** 57.5%
